{"source": "PubChem BioAssay (NCATS)", "note": "Inconclusive results are not listed. A call without a number means that no potency is given here. Calls of active or inactive are those of the source. Calls follow the shape of the dose curve; as a rule, active = well fitted activation curve with a large enough effect; inconclusive = small, poorly fitted or top-dose-only effect; inactive = flat fitted curve, though single readings scatter. Potency is read from the fitted curve at half-maximal effect.", "data": [{"biological_target": "Cellular tumor antigen p53 (Homo sapiens) (UniProt P04637)", "sequence (P04637 whole entry, looked up)": "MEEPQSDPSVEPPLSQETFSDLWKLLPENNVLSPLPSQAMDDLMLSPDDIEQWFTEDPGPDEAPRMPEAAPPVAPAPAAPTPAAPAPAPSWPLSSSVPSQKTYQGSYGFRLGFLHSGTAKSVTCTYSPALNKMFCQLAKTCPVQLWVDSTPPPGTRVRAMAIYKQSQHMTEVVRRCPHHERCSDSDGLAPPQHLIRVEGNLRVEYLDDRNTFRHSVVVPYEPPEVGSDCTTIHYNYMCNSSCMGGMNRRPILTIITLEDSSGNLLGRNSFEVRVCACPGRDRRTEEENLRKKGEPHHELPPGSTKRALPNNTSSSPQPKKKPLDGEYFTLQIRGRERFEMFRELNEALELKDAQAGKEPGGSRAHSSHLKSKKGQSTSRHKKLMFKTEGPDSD", "experiment": "Primary qHTS for small molecule compounds that upregulate eGFP-tagged delta133p53alpha (in C-terminal) cells. (AID 2060324)", "details": "NCI-H358 delta133p53alpha-eGFP (C-terminal tag), GFP fluorescence imaging, 24 h; series mostly up to 57.5 µM", "excerpt": "Assay Development and Screening Technology\nNational Center for Advancing Translational Sciences (NCATS),\nNational Institute of Health (NIH), Rockville, Maryland\nCellular senescence (CS) is one of the hallmarks of aging and age-related diseases. Senescent cells are characterized by an irreversible growth arrest, an increase in senescence-associated beta-galactosidase (SA-beta-gal) activity and p16INK4a expression, an activation of the DNA damage response pathways, and the emergence of a senescence-associated secretory phenotype (SASP).\nDelta133p53alpha, a human/primate-specific p53 protein isoform, delays or inhibits the induction of CS and SASP in various types of human cells, including progeria-derived fibroblasts, primary normal astrocytes, and CD8+ T lymphocytes. Induction of delta133p53alpha with small molecule compounds may provide therapeutic opportunities for inhibition of senescence/SASP-associated pathologies in progeria syndromes, astrocyte-mediated neuroprotection in neurodegenerative diseases, and possibly prevention and treatment of a wider range of senescence- and aging-associated diseases.\nHere we report the development and validation of a cell-based quantitative high throughput screening (qHTS) assay in 1,536-well format. This qHTS assay uses the NCI-H358 cell line with doxycycline-inducible expression of enhanced green fluorescent protein (eGFP)-tagged delta133p53alpha, which allows efficient and highly quantitative measurement of the protein levels.\nPROTOCOL TABLE (as described by Inglese J, Shamu CE and Guy RK. 2007)\nSEQUENCE No. (e.g., 1, 2, 3, etc.); […] (e.g., Cells, Incubation, Reagent, etc.); VALUE; DESCRIPTION.\n1; Cells; 4uL; 800 doxycycline treated cells / well in doxycycline-free media, 1536-well black, clear-bottom low base Aurora microplates.\n2; Compounds; 23 nL; Kalypsis pin tool (Wako) equipped with 1536-well pin heads, 5-azacytidine positive control.\n3; Incubation; 24 hr; 37C, 5% CO2; 95% relative humidity.\n4; Aspiration; 1x; BioTek EL406 washer dispenser (Agilent).\n5; Fixing; 3.5% paraformaldehyde, BioTek EL406 washer dispenser (Agilent).\n6; Washing; 1x PBS; BioTek EL406 washer dispenser (Agilent).\n7; Nuclei staining; 1:1000 dilution of Hoechst 33342 (Thermofisher), BioTek EL406 washer dispenser (Agilent).\n8; Incubation; 20 min; in the dark at room temperature.\n9; Washing; 2x, 1x PBS (ThermoFisher), BioTek EL406 washer dispenser (Agilent).\n10; Reagent; 10 uL; 1x PBS per well, sealed with clear adhesive tape.\n11; Detection; Fluorescence, Acumen eX3 laser scanning cytometer (STP Labtech), GFP filters […].\nNOTES (numbers refer to sequence numbers above).\n1. NCI-H358 cells expressing eGFP-tagged delta133p53alpha were grown in T75 culture flasks and treated with doxycycline for 24h, at 10 ng/ml for eGFP-D133p53a cells (N-terminal cell) and 100 ng/ml for D133p53a-eGFP cells (C-terminal cells). Cells were trypsinized, counted using a Counted 3 Automated Cell Counter (Thermo Fisher), and diluted to a concentration of 200,000 cells/ml. A Multidrop Combi Reagent Dispenser (ThermoFisher) was used to dispense 800 cells/well in […] of doxycycline-free media, into 1536-well black/clear bottom low base plates (AuroraMicroplates).\n2. After plating cells, 23 nl of compound library, DMSO vehicle control or positive control (5-azacytidine) were transferred by Pin Tool (Wako). The plate map layout was the same for each plate: (column 1) non-doxycycline treated cells + DMSO vehicle control; (column 2) doxycycline treated cells + DMSO vehicle control baseline; (column 3) doxycycline treated cells + positive control 57.5 uM final concentration 5-azacytidine; (column 4) doxycycline treated cells + serial dilution of 5-azacytidine, 16-point 1:2 titration spanning 1.8 nM to […] final concentration; (columns 5-48) doxycycline treated cells + titration of library compounds.\n3. Cells were incubated at 37 °C, 5 % CO2, 95% RH with breathable metal lid for 24h.\n4-10. […] […]", "values": [{"smiles": "N#C/C(=C\\c1ccc(O)c(O)c1)C(=O)c1ccc(O)c(O)c1", "Potency": "inactive"}, {"smiles": "CC(=O)NCCc1c[nH]c2ccc(O)cc12", "Potency": "inactive"}, {"smiles": "CC#CCOC(=O)c1c(C)nc2sc3c(c2c1N)CCC(O)C3", "note": "(stereo not given)", "Potency": "inactive"}, {"smiles": "Cc1cccc(C)c1OCC(C)N", "note": "(stereo not given)", "Potency": "inactive"}, {"smiles": "CO/N=C(\\C(=O)N[C@@H]1C(=O)N2C(C(=O)O)=C(COC(C)=O)CS[C@H]12)c1csc(N)n1", "Potency": "inactive"}, {"smiles": "O=c1[nH]cc(F)c(=O)[nH]1", "Potency": "inactive"}, {"smiles": "FC(F)(F)c1ccccc1-n1ccnc1", "Potency": "inactive"}, {"smiles": "Cn1c(=O)[nH]c2ncn(C)c2c1=O", "Potency": "inactive"}, {"smiles": "COC(=O)[C@H]1[C@H]2C[C@@H]3c4[nH]c5cc(OC)ccc5c4CCN3C[C@H]2C[C@@H](OC(=O)c2cc(OC)c(OC)c(OC)c2)[C@@H]1OC", "Potency": "26.9 µM (active)"}, {"smiles": "C[C@H](Cc1ccc(O)c(O)c1)[C@@H](C)Cc1ccc(O)c(O)c1", "Potency": "inactive"}, {"smiles": "C[C@]12CC[C@@H]3c4ccc(O)cc4CC[C@H]3[C@@H]1CCC2=O", "Potency": "inactive"}, {"smiles": "Clc1ccc2nsnc2c1NC1=NCCN1", "Potency": "inactive"}, {"smiles": "O=C(O)COCCN1CCN(C(c2ccccc2)c2ccc(Cl)cc2)CC1", "note": "(stereo not given)", "Potency": "inactive"}, {"smiles": "NCCCNCCSP(=O)(O)O", "Potency": "inactive"}, {"smiles": "C[C@H]1O[C@@H](n2cc(F)c(=O)[nH]c2=O)[C@H](O)[C@@H]1O", "Potency": "inactive"}, {"smiles": "NC(N)=N[C@@H](CCC(=O)O)C(=O)O", "Potency": "inactive"}, {"smiles": "NC(=O)c1cnccn1", "Potency": "inactive"}, {"smiles": "NS(=O)(=O)c1ccc(-n2nc(C(F)(F)F)cc2-c2ccc(Cl)cc2)cc1", "Potency": "inactive"}, {"smiles": "CCN(CC)CCOC(=O)c1ccc(N)cc1", "Potency": "inactive"}, {"smiles": "CC(C(=O)O)c1cccc(C(=O)c2ccccc2)c1", "note": "(stereo not given)", "Potency": "inactive"}, {"smiles": "NC(=O)CC[C@H](N)C(=O)O", "Potency": "inactive"}, {"smiles": "CN(C)C(=O)Oc1ccc[n+](C)c1", "Potency": "inactive"}, {"smiles": "CC/C(=C(\\c1ccccc1)c1ccc(OCCN(C)C)cc1)c1ccccc1", "Potency": "inactive"}, {"smiles": "O=c1ccc2ccc(O)c(O)c2o1", "Potency": "inactive"}, {"smiles": "CSc1nc(N)c2ncn([C@@H]3O[C@H](COP(=O)(O)OP(=O)(O)OP(=O)(O)O)[C@@H](O)[C@H]3O)c2n1", "Potency": "inactive"}, {"smiles": "c1ccc2nc(C3=NCCN3)ccc2c1", "Potency": "inactive"}, {"smiles": "CC1=C(/C=C/C(C)=C/C=C/C(C)=C\\C(=O)O)C(C)(C)CCC1", "Potency": "inactive"}, {"smiles": "CCCn1c(=O)[nH]c(=O)c2[nH]cnc21", "Potency": "inactive"}, {"smiles": "N=c1ccn2c(n1)O[C@H]1[C@H](O)[C@@H](CO)O[C@H]12", "Potency": "inactive"}, {"smiles": "CC1=C(C(=O)O)N2C(=O)[C@@H](NC(=O)C(N)c3ccccc3)[C@H]2SC1", "note": "(stereo not given in full)", "Potency": "inactive"}, {"smiles": "CC1=C(CC(=O)O)c2cc(F)ccc2/C1=C\\c1ccc(S(C)=O)cc1", "note": "(stereo not given)", "Potency": "inactive"}, {"smiles": "COc1ccc(CCN(C)CCCC(C#N)(c2cc(OC)c(OC)c(OC)c2)C(C)C)cc1OC", "note": "(stereo not given)", "Potency": "inactive"}, {"smiles": "NNCCc1ccccc1", "Potency": "inactive"}, {"smiles": "CN(C)CCN(Cc1cccs1)c1ccccn1", "Potency": "inactive"}, {"smiles": "COC(=O)[C@H](NC(=O)c1cc(-c2ccccc2)nc2ccccc12)c1ccccc1", "Potency": "inactive"}, {"smiles": "CNCCNS(=O)(=O)c1cccc2cnccc12", "Potency": "inactive"}, {"smiles": "CCOC(=O)N1CCC(=C2c3ccc(Cl)cc3CCc3cccnc32)CC1", "Potency": "inactive"}, {"smiles": "CN1C2CCC1CC(OC(c1ccccc1)c1ccccc1)C2", "note": "(stereo not given)", "Potency": "inactive"}, {"smiles": "CCN(CC)CCNC(=O)c1ccc(NC(C)=O)cc1", "Potency": "inactive"}, {"smiles": "COc1ccccc1N1CCN(CCCCN2C(=O)c3ccccc3C2=O)CC1", "Potency": "inactive"}]}]}
